In PubChem BioAssay (NCI):
About 83,000 compounds went through this panel and 20% of them were active in at least one assay; those are over-represented in the sample as a whole.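 How to read the values: 0–100, growth inhibition (40 = 60% inhibited); 0, no net growth; -100 to 0, cell death (-40 = 40% of starting cells died; -100 = all dead).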 Activity calls are given as the source filed them. The calls were made as follows: active = growth percent below 10; inactive = the rest.

Assays:
Assay in all cases: NCI-60 one-dose screen, 48 h (100 = growth as untreated, 0 = no growth, -100 = all killed)
[1] = system: HCT-15 colon; conditions: 10 µM unless noted
[2] = system: HT29 colon; conditions: 10 µM unless noted
[3] = system: SNB-75 CNS; conditions: 10 µM unless noted
[4] = system: SNB-19 CNS; conditions: 10 µM unless noted
[5] = system: U251 CNS; conditions: 10 µM unless noted
[6] = system: PC-3 prostate; conditions: 10 µM unless noted
[7] = system: SK-MEL-5 melanoma; conditions: 10 µM unless noted
[8] = system: UACC-62 melanoma; conditions: 10 µM unless noted
[9] = system: LOX IMVI melanoma; conditions: 10 µM unless noted
[10] = system: SK-MEL-28 melanoma; conditions: 10 µM unless noted
[11] = system: SK-MEL-2 melanoma; conditions: 10 µM unless noted
[12] = system: EKVX NSCLC; conditions: 10 µM unless noted
[13] = system: SN12C renal; conditions: 10 µM unless noted
[14] = system: TK-10 renal; conditions: 10 µM unless noted
[15] = system: ACHN renal; conditions: 10 µM unless noted
[16] = system: CAKI-1 renal; conditions: 10 µM
[17] = system: A498 renal; conditions: 10 µM unless noted
[18] = system: CCRF-CEM leukemia; conditions: 10 µM unless noted
[19] = system: MOLT-4 leukemia; conditions: 10 µM unless noted
[20] = system: UO-31 renal; conditions: 10 µM unless noted

Measured: growth

CCCN1C(=O)CSC1=Nc1ccc2cc3ccc(N=C4SCC(=O)N4CCC)cc3nc2c1
active: [2] 4.45% | [7] -17.7% | [19] -18.8%
inactive: [1] 24.4% | [3] 29.6% | [4] 55.4% | [5] 36.9% | [6] 16.7% | [8] 36.9% | [9] 11.4% | [10] 86.5% | [11] 38.1% | [12] 33.8% | [13] 75% | [14] 56.8% | [15] 36.4% | [16] 36% | [17] 63.4% | [18] 31%

O=C1CCC(c2c(O)cc(O)c3c(=O)c(O)c(-c4ccc(O)c(O)c4)oc23)N1 (centres undefined)
inactive: [1] 102% | [2] 84% | [3] 99.2% | [4] 108% | [5] 101% | [6] 93.3% | [7] 101% | [9] 96.9% | [10] 102% | [11] 98.2% | [12] 106% | [13] 105% | [20] 82.6% | [14] 92.7% | [17] 92.1% | [18] 103% | [19] 92.2%

CC(=O)c1ccc2c(c1)C1C=CCC1[C@H](c1cc3c(cc1Br)OCO3)N2 (some centres undefined)
inactive: [1] 18.4% | [3] 30.6% | [4] 44.6% | [5] 14% | [6] 20.9% | [8] 34.6% | [10] 72.7% | [11] 16.1% | [12] 34.9% | [13] 43.5% | [14] 60.6% | [15] 38.6% | [16] 20.3% | [17] 13.5%
active: [2] 4.15% | [7] 9.13% | [9] -35.6% | [19] 7.5%

CC[C@@]1(O)C(=O)OCc2c1cc1n(c2=O)Cc2c-1nc1ccccc1c2/C=N/OC(C)(C)C
inactive: [1] 11.2% | [6] 23.6% | [10] 14.3% | [12] 17%
active: [2] -13.9% | [3] 0.198% | [4] 5.74% | [5] -37.4% | [7] -66.3% | [9] -58.5% | [11] -17.8% | [13] 5.56% | [20] -64.8% | [14] 1.26% | [17] -70.2% | [18] 4.16% | [19] -10.6%

COc1ccc(-c2cnc(-c3ccc(F)cc3)[nH]2)cc1
active: [9] 6.54% | [18] -48.2%
inactive: [1] 53.2% | [2] 16.4% | [3] 98.6% | [4] 98.5% | [5] 33.3% | [6] 73.7% | [7] 101% | [10] 110% | [11] 113% | [12] 90.7% | [13] 99% | [20] 84.5% | [14] 230% | [15] 105% | [17] 97.1% | [19] 54.7%

O=C(O)c1cn(C2CC2)c2cc(N3CCN(C(=O)CSc4nc(NS(=O)(=O)c5ccccc5)cc(=O)[nH]4)CC3)c(F)cc2c1=O
inactive: [1] 94.9% | [2] 119% | [3] 98.8% | [4] 99.3% | [5] 97.7% | [6] 85% | [7] 94.6% | [9] 90.9% | [10] 98% | [11] 79.7% | [12] 105% | [13] 98.6% | [20] 82% | [14] 118% | [15] 102% | [18] 81%

CCOC(=O)C1CN(Cc2ccccc2)C(=O)C1=O (centres undefined)
inactive: [1] 86.2% | [2] 115% | [3] 76.1% | [4] 101% | [5] 111% | [6] 91.8% | [7] 106% | [9] 104% | [10] 101% | [11] 114% | [12] 110% | [13] 108% | [20] 64.3% | [14] 113% | [15] 104% | [17] 91.6% | [18] 22.9%

O=C(NOC1OC(CO)C(O)C(O)C1O)Nc1ccccc1 (centres undefined)
inactive: [1] 109% | [2] 105% | [3] 105% | [4] 100% | [5] 102% | [6] 93.2% | [7] 104% | [8] 93.7% | [9] 96.7% | [10] 117% | [11] 98.3% | [12] 102% | [13] 91.6% | [14] 109% | [15] 101% | [16] 92.1% | [17] 120% | [18] 91% | [19] 79.7%

COC(OC)C1(c2ccccc2)NC(=O)NC1=O (centres undefined)
inactive: [1] 110% | [2] 106% | [3] 94% | [4] 106% | [5] 107% | [6] 103% | [7] 115% | [9] 109% | [10] 106% | [11] 104% | [12] 112% | [13] 101% | [20] 101% | [14] 101% | [15] 108% | [17] 108% | [18] 112% | [19] 89.1%

COc1ccc2c(c1)C(=O)/C(=C/c1ccc(OCC(=O)c3ccc(Cl)cc3)cc1)O2
active: [3] -0.258% | [16] -53.4%
inactive: [1] 98.8% | [2] 100% | [4] 101% | [5] 80.9% | [6] 50.9% | [7] 131% | [8] 72.2% | [9] 40.1% | [10] 104% | [11] 87% | [12] 82% | [13] 92.2% | [14] 132% | [15] 98.8% | [17] 148% | [18] 29% | [19] 20%

CCCC(=O)Oc1ccc(/C(=C(\C)c2ccc(Cl)cc2)c2ccc(OCCN(CC)CC)cc2)cc1
inactive: [12] 12% | [13] 35.3% | [17] 11.5%
active: [1] -79.9% | [2] -50% | [3] -48.1% | [4] -38.1% | [5] -84.6% | [6] -15.4% | [7] -99.7% | [8] -42.2% | [9] -98% | [10] -69.8% | [11] -74.4% | [20] -65% | [19] -13.1%

Nc1n[nH]c2cccc(C#Cc3cccc(NC(=O)c4cccc(C(F)(F)F)c4)c3)c12
inactive: [1] 30.2% | [2] 13.3% | [3] 30.5% | [4] 80.1% | [6] 39.9% | [7] 43.9% | [8] 26.1% | [10] 23.9% | [12] 65.4% | [13] 40.7% | [14] 41% | [15] 28.6% | [17] 14.9% | [18] 28.8% | [19] 27.3%
active: [9] 2.44% | [11] 8.52% | [20] 3.58%

CN(C)c1ccc(/C=N/n2c(-c3cc(F)c(Cl)cc3Cl)nn(CN3CCOCC3)c2=S)cc1
inactive: [1] 103% | [2] 110% | [3] 97.7% | [4] 99.4% | [6] 103% | [7] 92.3% | [8] 94.8% | [9] 96.1% | [10] 108% | [11] 104% | [12] 107% | [13] 103% | [20] 69.1% | [14] 107% | [15] 98.6% | [17] 77.9% | [18] 92.4% | [19] 88.8%

CCN(CC)CC(=O)Nc1c(C)cccc1C
inactive: [1] 98.1% | [2] 111% | [3] 95.5% | [4] 106% | [6] 100% | [7] 93.2% | [8] 105% | [9] 100% | [10] 110% | [11] 104% | [12] 85.2% | [13] 98.8% | [20] 83.2% | [14] 116% | [16] 94.3% | [17] 102% | [18] 103% | [19] 104%

C/C(=N\N=C1/SCC(=O)N1c1ccccc1)c1ccco1
active: [18] -63.9%
inactive: [1] 112% | [2] 136% | [3] 185% | [4] 113% | [6] 94.7% | [7] 88.8% | [8] 122% | [9] 94.2% | [10] 112% | [11] 91.6% | [12] 105% | [13] 131% | [20] 84.9% | [14] 96.9% | [15] 106% | [17] 89.2% | [19] 112%

O=C(Nc1ccc(-n2cc(-c3ccncc3)c(-c3ccc(O)c(Cl)c3)n2)cc1)c1cc(Cl)cc(Cl)c1
active: [2] -19.5% | [7] 2.65% | [9] 1.16% | [11] 7.85%
inactive: [1] 11.2% | [3] 60.6% | [4] 50% | [5] 26.8% | [6] 35.6% | [10] 53.4% | [12] 56.5% | [13] 35.8% | [20] 16.4% | [16] 45.8% | [17] 95.4% | [18] 16.9% | [19] 11.1%

CCN(CC)CCNC(=O)c1c(C)[nH]c(/C=C2\C(=O)Nc3cc(NC(=O)NC(=O)c4ccc(OC)cc4F)ccc32)c1C
inactive: [1] 72.7% | [2] 31.7% | [3] 94% | [4] 92.4% | [5] 92.8% | [6] 86.8% | [7] 85.3% | [9] 97% | [10] 99.7% | [11] 128% | [12] 114% | [13] 97.3% | [20] 96.2% | [15] 38.2% | [18] 42.4% | [19] 38.2%
